Here are results for 62 compounds from PubChem BioAssay AID938 (National Center for Advancing Translational Sciences (NCATS), 2007).

Molecules are shown by their SMILES. Where “and” joins values, the source holds several entries; their conditions need not be identical. Equal entries are not always repeated. Among all 73,000 compounds or so, about 1,800 (2.5%) were called active. About 13% were inconclusive and are not listed. Calls come from the whole dose curve; as a rule, active = well fitted activation curve with a large enough effect; inconclusive = small, poorly fitted or top-dose-only effect; inactive = no such curve, though single readings can be large or run the other way. Only a selection was taken, and actives are over-represented in it overall. More than one record can exist for a structure, and the calls need not agree.
Potency is the fitted concentration of half-maximal effect.

This assay is described as follows: qHTS Assay for Agonists of the Thyroid Stimulating Hormone Receptor: Activators of Intracellular cAMP Concentrations in Parental HEK 293. For activation: % of control where 0% means no effect. Note: nearly all actives have a fitted effect of over 55% in size. The note with it: parental HEK293 CNG cAMP sensor, membrane potential fluorescence; series mostly up to 57.1 µM; activation: at the top concentration. A digest of the protocol:
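Parental HEK 293 cells stably expressing a modified CNG channel (no TSHR) report cAMP rise as membrane depolarization. Membrane potential dye with 100 uM RO 20-1724 was loaded for 60 min at room temperature, then compound added for 30 min; fluorescence read at 590 nm.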
As for `CO[C@H]1COC(=O)CCC[C@@H](C)[C@H](OC)COC(=O)[C@@H](C)NC(=O)C/C=C\[C@@H]1C`, the activation was 4.76% [at 11.4 µM] (inactive).

For the compound `C#CCC(C(=O)OC)(C(=O)OC)C(C[N+](=O)[O-])c1ccccc1` (configuration not stated), the activation was -0.955% [at 11.4 µM] (inactive).

With `Cc1ccc(/C(=C/CN2CCCC2)c2ccccn2)cc1`, the Potency result was “inactive and 25.1 µM (active)”. As for `Cc1ccc(N2CCN(c3ccc(C)cc3)C2c2ccccn2)cc1`, the “activation” value is -3.82% (inactive). As to `CCN(CC)CCCCn1c(-c2ccccc2)nc2c(N3CCOCC3)nc(C)nc21`, the “activation” value is 25% (inactive). Still for that read-out and setting: for `CCOC(=O)C1CCN(C(c2cc3cc(C)cc(C)c3[nH]c2=O)c2nnnn2C2CCCCC2)CC1` (configuration not stated) the value was 14.4% (inactive). Regarding `Cc1nc2cnc(Nc3ccccc3)nc2n(Cc2ccc(F)cc2)c1=O`, the “activation” value was 26.3% (inactive).

Consider `Oc1c(Cl)cc(Cl)c(Cl)c1Cc1c(O)c(Cl)cc(Cl)c1Cl`, for which the Potency was 10 µM (active). In the case of `CCC(c1nnnn1Cc1ccco1)N(CCc1ccccc1)Cc1cc2cccc(C)c2[nH]c1=O` (configuration not stated), the Potency is 12.6 µM (active).

Turning to `Cc1cccc(C2c3c(n(C)c(=O)n(C)c3=O)N=C3c4ccccc4C(=O)C32)c1` (configuration not stated), the “activation” value is -19.4% (inactive). Regarding `O=c1c(CCc2ccccc2)nc2cncnc2n1C1CC1`, the “activation” value is 2.16% (inactive).

As to `Cc1ccccc1NC(=O)c1cnn(-c2ccccc2)c1NC(=O)c1ccco1`, the “activation” value was 5.37% (inactive). In the case of `Cc1ccc(C(=O)Nc2ccccc2C(=O)NC2CCCCC2)cc1S(=O)(=O)N1CCOCC1`, the Potency is 15.8 µM (active).

For `CCCN(CCC)C(=O)C1c2ccccc2Oc2ccccc21`, the Potency is 12.6 µM (active). Consider `CC(=O)c1cnc(Nc2nc(C)c3cc(C)ccc3n2)nc1C`, for which the “activation” value was -1.78% (inactive).

For the compound `CC(Cc1ccccc1)C(=O)N(C)Cc1ccccc1` (configuration not stated), the “activation” value was 16.5% (inactive). The same measure, in the same setting: in the case of `Cc1cc(C)cc(OCc2nnc(SCC(=O)Nc3ccccc3)o2)c1` it was 6.95% (inactive). On to `C[C@H]1CC[C@H](C(=O)O)N[C@@H]1c1ccc(C#Cc2ccccc2)cc1`, for which the activation is 0.689% [at 11.4 µM] (inactive). As to `c1ccc(Oc2ccccc2)cc1`, the Potency result is “inactive”. Turning to `CC(Sc1nc2ccccc2c(=O)n1Cc1ccco1)C(=O)c1ccccc1` (configuration not stated), the Potency is 15.8 µM (active). Regarding `CC(=O)OCC(=O)[C@@]1(O)CC[C@@H]2[C@H]3CCC4=CC(=O)C=C[C@]4(C)[C@]3(F)[C@@H](O)C[C@@]21C`, the activation is -1.34% [at 25.6 µM] (inactive). Same read-out and setting: in the case of `Cc1ccc(NC(=O)c2cccc(N(C)C)c2)cc1NC(=O)c1ccc(O)cc1` it was 0.64% (inactive). Same read-out and setting: for `O=S(=O)(c1cccs1)N1CCN(Cc2ccccc2)CC1` the value was 8.66% (inactive).

For `CCOC(=O)c1ccc(COC(=O)c2cc(=O)[nH]c3ccccc23)o1`, the “activation” value was 3.05% (inactive). The same measure, in the same setting: in the case of `CC(C)CO/N=C1/C[C@@H](O)[C@@H](O)[C@@H]2[C@@H]3C(=O)N(C[C@@H]4CCCO4)C(=O)[C@H]3CC[C@@H]12` it was 4.27% [at 11.4 µM] (inactive). Consider `CCc1ccc(-c2nnn(Cc3nn[nH]n3)n2)cc1`, for which the “activation” value was 16% (inactive). As to `CC(=O)OCC1OC(C#CCCCc2ccccc2)C=CC1OC(C)=O` (configuration not stated), the activation is -0.905% [at 11.4 µM] (inactive). On the same count and under the same terms, in the case of `O=C(CSC1=Nc2ccccc2C2=NC(c3ccccc3)C(=O)N12)NCC1CCCO1` (configuration not stated) it was -0.0353% (inactive).

As for `Cc1cc(C)c(C#N)c(SCc2ccc3c(c2)OCO3)n1`, the Potency was 20 µM (active).

With `CCOC(=O)C(C(=O)OCC)C(C#N)c1ccccc1` (configuration not stated), the “activation” value was 14.2% (inactive). On the same count and under the same terms, for `CCCC[C@@H]1C[C@H]1C(NC(=O)c1ccc(-c2ccccc2)cc1)c1ccc(-c2ccccc2)cc1` (some centres not stated) the value was 1.42% (inactive); for `COc1ccccc1CNc1ncncc1-c1cccc(NS(C)(=O)=O)c1`, 0.742% (inactive).

On to `COC(=O)c1ccccc1NC(=O)Cn1nc(C(F)(F)F)c2c1CCC2`, for which the Potency is 25.1 µM (active).

With `CCCCOc1ccc(-c2nnc(-c3ccco3)o2)cc1`, the Potency was 20 µM (active).

For the compound `Cc1cccc(OCc2nnc(SCn3nnc4ccccc4c3=O)o2)c1`, the Potency was 25.1 µM (active).

As for `CCc1ccc(-c2nnn(Cc3nc4ccccc4s3)n2)cc1`, the Potency was 15.8 µM (active). For the compound `Cc1nn(Cc2ccccc2)c(Cl)c1C(=O)OC1CCOC1=O` (configuration not stated), the “activation” value is 2.04% (inactive). Still for that read-out and setting: for `O=C(CSc1n[nH]c(-c2cccnc2)n1)Nc1ccnc2ccccc12` the value was 17.3% (inactive); for `Fc1ccccc1C(c1nnnn1Cc1ccc2c(c1)OCO2)N1CCN(Cc2ccccc2)CC1` (configuration not stated), -1.23% (inactive). On to `CCc1cccc(C)c1NC(=O)CSc1nnc(-c2ccco2)n1N`, for which the “activation” value is 9.32% (inactive). Still for that read-out and setting: in the case of `Cc1cc(C)c2[nH]c(=O)c(C(c3nnnn3Cc3ccc4c(c3)OCO4)N3CCCC3)cc2c1` (configuration not stated) it was 26.5% (inactive). Turning to `COc1ccc(OCc2cccc(C(=O)N3CCCC3)c2)cc1`, the “activation” value is 8.91% (inactive). Same read-out and setting: in the case of `O=C1c2ccccc2C(O)N1Cc1ccccc1Cl` (configuration not stated) it was 3.64% (inactive). In the case of `CC(C)n1c(SCC(=O)Nc2ccccc2N2CCCCC2)nc2c1c(=O)n(C)c(=O)n2C`, the Potency was 20 µM (active).

`Cc1ccc2nc(S(=O)(=O)O)[nH]c2c1`: the “activation” value is 0.944% (inactive). Still for that read-out and setting: for `Fc1ccc(-c2nnc3sc(-c4ccc5c(c4)OCO5)nn23)cc1` the value was 23.4% (inactive); for `CO[C@H]1COC(=O)[C@H](Cc2ccccc2)NC(=O)C/C=C\[C@@H](C)[C@H](OC)COC(=O)C/C=C\[C@@H]1C`, 25.1% [at 11.4 µM] (inactive).

As for `COc1ccccc1CN1CC2(CCN(S(=O)(=O)c3ccccc3)CC2)C1`, the “activation” value is 7.71% (inactive).

Consider `CCOC(=O)N/N=C1/C[C@@H](O)[C@@H](O)[C@@H]2[C@@H]3C(=O)N(CC)C(=O)[C@H]3CC[C@H]12`, for which the activation was 2.56% [at 11.4 µM] (inactive).

`CCOC(=O)CCC(=O)OCC(=O)NC(C)C1CC2CCC1C2` (configuration not stated): the “activation” value was 5.54% (inactive). Same read-out and setting: for `CCC1Oc2ccc(Cl)cc2N(CC(=O)O)C1=O` (configuration not stated) the value was 9.51% (inactive). On the same count and under the same terms, in the case of `Cn1c(SCC(=O)c2cccs2)nnc1-c1ccco1` it was -17.6% (inactive); in that of `Cc1ccc(-c2nc(CS(=O)CC(=O)N3CCN(c4ncccn4)CC3)c(C)o2)cc1` (configuration not stated), 5.16% (inactive).

`Cn1c(=O)c2c(nc(N3CCCCCC3)n2CC(O)COc2ccc(Cl)cc2)n(C)c1=O` (configuration not stated): the “activation” value is -35.3% (inactive). `CCn1nc(NC(=O)c2ccco2)c2cc3ccc(C)cc3nc21`: the “activation” value was 1.12% (inactive). On the same count and under the same terms, for `CCc1c(C)sc(NC(=O)OC)c1C(=O)N1CCOCC1` the value was -1.6% (inactive). For `Cc1ccc(NC(=O)CSc2nnc(-c3cnccn3)n2Cc2ccco2)cc1C`, the “activation” value is 0.776% (inactive). Same read-out and setting: in the case of `COc1ccc(C2=NOC(C(=O)NCc3ccco3)C2)cc1OC` (configuration not stated) it was 8.46% [at 2.29 µM] (inactive). For `C/C(CCN1CCc2nc(-c3ccccc3)c(-c3ccccc3)cc2C1)=N\O[C@@H](C)c1cn([C@@H]2COC[C@@H]2O)nn1`, the activation is 0.56% [at 11.4 µM] (inactive).

Regarding `COC(=O)c1ccc(NC(=O)c2ccco2)cc1`, the “activation” value is 8.99% (inactive).

For the compound `COc1ccc(-c2nc(CS(=O)CC(=O)N3CCc4ccccc4C3)c(C)o2)cc1` (configuration not stated), the “activation” value is -0.822% (inactive). As to `Cc1ccc(Cn2c(NC(=O)c3ccco3)nc3ccccc32)cc1`, the Potency was 25.1 µM (active).
